Values joined by “and” are separate entries in the source; they are usually repeats but may differ in a detail not shown here. Equal values may be shown once. Results filed as inconclusive are left out. Active and inactive are the calls of the source. The call rests on the fitted dose curve; in most records, active means well fitted inhibition curve with a large enough effect; inconclusive means small, poorly fitted or top-dose-only effect; inactive means flat fitted curve, though single readings scatter.
Legend:
PAD = assay: qHTS profiling for inhibitors of Plasmodium falciparum proliferation (AID 504749); further: potency means the concentration at half of the fitted maximal effect; details: P. falciparum in erythrocytes, SYBR Green DNA, 72 h; series mostly up to 28.7 µM
Procedure, shortened: (§1)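 In a 72 h erythrocytic culture (37 C, humidified, 5% CO2) at 2.5% hematocrit and 0.3% starting parasitemia, compounds were tested; SYBR Green I in detergent lysis buffer stained parasite DNA overnight.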

PC15 = assay: as above; details: P. falciparum in erythrocytes, SYBR Green DNA, 72 h; series mostly up to 28.7 µM
Procedure, shortened: as §1

PC26 = assay: as above; details: P. falciparum in erythrocytes, SYBR Green DNA, 72 h; series mostly up to 28.7 µM
Procedure, shortened: as §1

PC49 = assay: as above; details: P. falciparum in erythrocytes, SYBR Green DNA, 72 h; series mostly up to 28.7 µM
Procedure, shortened: as §1

SC27B = assay: as above; details: P. falciparum in erythrocytes, SYBR Green DNA, 72 h; series mostly up to 28.7 µM
Procedure, shortened: as §1

TAB109 = assay: as above; details: P. falciparum in erythrocytes, SYBR Green DNA, 72 h; series mostly up to 28.7 µM
Procedure, shortened: as §1

TAB113 = assay: as above; details: P. falciparum in erythrocytes, SYBR Green DNA, 72 h; series mostly up to 28.7 µM
Procedure, shortened: as §1

TAB165 = assay: as above; details: P. falciparum in erythrocytes, SYBR Green DNA, 72 h; series mostly up to 28.7 µM
Procedure, shortened: as §1

W2 = assay: as above; details: P. falciparum in erythrocytes, SYBR Green DNA, 72 h; series mostly up to 28.7 µM
Procedure, shortened: as §1

CRL-7250 = normal cell line; assay: Cytotoxic Profiling of Annotated Libraries Using Quantitative High-Throughput Screening (AID 1296008); details: Five cell lines viability, CellTiter-Glo ATP luminescence, 48-72 h; hits give low values; on max response: on the % scale 0 is the no-effect control and ±100 the full control effect
Procedure, shortened: (§2)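 Cytotoxicity was measured as CellTiter-Glo ATP luminescence, read after 10 min at room temperature. Compound treatment of the cells lasted 48 or 72 hr at 37 degrees Celsius in a qHTS format.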

HaCat [1] = assay: as above; details: Five cell lines viability, CellTiter-Glo ATP luminescence, 48-72 h; hits give low values
Procedure, shortened: as §2

KB-3-1 = assay: as above; details: Five cell lines viability, CellTiter-Glo ATP luminescence, 48-72 h; max response: hits give low values
Procedure, shortened: as §2

HACAT [2] = assay: qHTS assay to identify novel small-molecules to repurpose for Merkel cell carcinoma treatment (AID 1296009); details: MCC and control cell lines, CellTiter-Glo viability, 72 h; at 44.8 µM (top of the series)
Procedure, shortened: (§3)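 Cell viability measured by CellTiter-Glo following 72 hr compound treatment at 37 degree celsius, with NPC and MIPE libraries tested in 8- and 11-point concentration series.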

MCC-13 = assay: as above; details: MCC and control cell lines, CellTiter-Glo viability, 72 h; series mostly up to 46 µM
Procedure, shortened: as §3

MCC-26 = assay: as above; details: MCC and control cell lines, CellTiter-Glo viability, 72 h; series mostly up to 46 µM
Procedure, shortened: as §3

MKL-1 = assay: as above; details: MCC and control cell lines, CellTiter-Glo viability, 72 h; series mostly up to 46 µM
Procedure, shortened: as §3

MKL-2 = assay: as above; details: MCC and control cell lines, CellTiter-Glo viability, 72 h; series mostly up to 46 µM
Procedure, shortened: as §3

NIH3T3 = assay: Cytotoxic Profiling of Annotated Libraries Using Quantitative High-Throughput Screening (AID 1296008); details: Five cell lines viability, CellTiter-Glo ATP luminescence, 48-72 h; max response: hits give low values; on max response: on the % scale 0 is the no-effect control and ±100 the full control effect
Procedure, shortened: as §2

HEK293 = assay: as above; details: Five cell lines viability, CellTiter-Glo ATP luminescence, 48-72 h; max response: hits give low values
Procedure, shortened: as §2

HEK293T = assay: qHTS assay to identify novel small-molecules to repurpose for Merkel cell carcinoma treatment (AID 1296009); details: MCC and control cell lines, CellTiter-Glo viability, 72 h; at 44.8 µM (top of the series)
Procedure, shortened: as §3
Further: nearly all actives have a fitted effect of over 60% in size.

CC(=O)Oc1cccc2c1C(=O)c1c(OC(C)=O)cc(C(=O)O)cc1C2=O
inactive: Potency (PAD) | Potency (PC15) | Potency (PC26) | Potency (PC49) | Potency (SC27B) | Potency (TAB109) | Potency (TAB113) | Potency (TAB165) | Potency (W2) | max response (CRL-7250) -18.7% | outcome (HaCat [1]) | max response (KB-3-1) -2.72% | outcome (HACAT [2]) | outcome (MCC-13) | outcome (MCC-26) | outcome (MKL-1) | outcome (MKL-2)

COc1ccc2nc(NC(=O)Nc3ccccc3)sc2c1
inactive: Potency (PAD) | Potency (PC15) | Potency (PC26) | Potency (PC49) | Potency (SC27B) | Potency (TAB109) | Potency (TAB113) | max response (CRL-7250) 1.89% | outcome (HaCat [1]) | max response (KB-3-1) 36.1% | max response (NIH3T3) -17.1% | outcome (HACAT [2]) | outcome (MCC-13) | outcome (MCC-26) | outcome (MKL-1) | outcome (MKL-2)

COc1ccc(C(=O)/C(Br)=C\C(=O)O)cc1
inactive: max response (KB-3-1) 19.2%

O=C(OCc1ccccc1)c1ccc(O)cc1
inactive: Potency (PAD) | Potency (PC15) | Potency (PC26) | Potency (PC49) | Potency (SC27B) | Potency (TAB109) | Potency (TAB113) | Potency (TAB165) | Potency (W2) | max response (CRL-7250) -9.5% | outcome (HEK293) | max response (KB-3-1) 2.26% | max response (NIH3T3) 0.27% | outcome (HEK293T) | outcome (MCC-13) | outcome (MCC-26) | outcome (MKL-1) | outcome (MKL-2)

CC(C)(C)c1ccc(CN2CCN(C(c3ccccc3)c3ccc(Cl)cc3)CC2)cc1 (centres undefined)
inactive: max response (CRL-7250) 1.08% | outcome (HaCat [1]) | max response (KB-3-1) 1.38% and -2.29% | outcome (NIH3T3) | outcome (HACAT [2])

Oc1ccc(/C=C/c2cc(O)cc(O)c2)cc1
inactive: max response (CRL-7250) -2.32% | max response (HEK293) -3.47% | max response (KB-3-1) 36.2% | outcome (MCC-13) | outcome (MCC-26) | outcome (MKL-1)

C=CC1=C(C(=O)O)N2C(=O)[C@@H](NC(=O)/C(=N\O)c3csc(N)n3)[C@H]2SC1 (stereo in doubt)
inactive: max response (KB-3-1) 5.78% and -12.7%

Nc1nc(/C(=C/CC(=O)O)C(=O)N[C@@H]2C(=O)N3C(C(=O)O)=CCS[C@H]23)cs1
inactive: max response (KB-3-1) -7.11%

CCN(CC)CCOC[C@H]1O[C@@H](O)[C@H](OCCN(CC)CC)[C@@H](O)[C@@H]1O
inactive: max response (KB-3-1) 8.48%

CC1CC(OC(=O)C(O)c2ccccc2)CC(C)(C)C1 (centres undefined)
inactive: Potency (PAD) | Potency (PC15) | Potency (PC26) | Potency (PC49) | Potency (SC27B) | Potency (TAB109) | Potency (TAB113) | Potency (TAB165) | Potency (W2) | outcome (HaCat [1]) | max response (KB-3-1) 19.9% and -6.72% | max response (NIH3T3) 2.78% | outcome (HACAT [2])

OC[C@H]1O[C@@H](O[C@H]2[C@H](O)[C@@H](O)[C@H](O)O[C@@H]2CO)[C@H](O)[C@@H](O)[C@@H]1O
inactive: max response (KB-3-1) 4.72%

CC(C)CCC[C@@H](C)[C@H]1CC(=O)C2=C3CC[C@H]4C[C@@H](O)CC[C@]4(C)[C@H]3CC[C@@]21C
inactive: max response (KB-3-1) -6.65%

CC(C)[C@@H](C)/C=C/[C@@H](C)[C@H]1CC[C@H]2/C(=C/C=C3\C[C@@H](O)CC[C@@H]3C)CCC[C@]12C
inactive: max response (KB-3-1) 8.4%

CCCCCCCCCCCCCCCC(=O)OC[C@H](COP(=O)([O-])OCC[N+](C)(C)C)OC(=O)CCCCCCCCCCCCCCC
inactive: max response (KB-3-1) -12.2%

CO[C@H]1C[C@H](O[C@@H]2/C(C)=C/C[C@@H]3C[C@@H](C[C@]4(CC[C@H](C)[C@@H](C5CCCCC5)O4)O3)OC(=O)[C@@H]3C=C(C)/C(=N/O)[C@H]4OC/C(=C\C=C\[C@@H]2C)[C@]43O)O[C@@H](C)[C@@H]1O
inactive: max response (KB-3-1) -1.21%

COc1ccc2c(c1)N(C[C@H](C)CN(C)C)c1ccccc1S2
inactive: max response (KB-3-1) -8.39%

CS(=O)(=O)c1ccc([C@@H](O)[C@@H](COC(=O)CN)NC(=O)C(Cl)Cl)cc1
active: Potency (TAB109) 8.91 µM
inactive: Potency (PAD) | Potency (PC15) | Potency (PC26) | Potency (PC49) | Potency (SC27B) | Potency (TAB113) | max response (KB-3-1) -15.1%

CCN(CC)C(=O)[C@]1(c2ccccc2)C[C@@H]1CN
inactive: max response (KB-3-1) 6.62%

CCCC1C(=O)N2C(N(C)C)=Nc3ccc(C)cc3N2C1=O (centres undefined)
inactive: max response (KB-3-1) -2.47%

O=C(CO)[C@@H](O)[C@H](O)[C@@H](O)C(=O)O
inactive: max response (KB-3-1) -10%

NC(=O)c1ccc[n+]([C@@H]2O[C@H](COP(=O)([O-])OP(=O)(O)OC[C@H]3O[C@@H](n4cnc5c(N)ncnc54)[C@H](O)[C@@H]3O)[C@@H](O)[C@H]2O)c1
inactive: max response (KB-3-1) -2.72%

C=C1c2c(Cl)ccc(O)c2C(O)=C2C(=O)[C@]3(O)C(O)=C(C(N)=O)C(=O)[C@@H](N(C)C)[C@@H]3[C@@H](O)[C@H]12
inactive: max response (KB-3-1) 7.79%

C=C1[C@@H]2CC[C@@H](C2)C1(C)C
inactive: max response (KB-3-1) -10.2%

CC[C@@H]1/C=C(\C)C[C@H](C)C[C@H](OC)[C@H]2O[C@@](O)(C(=O)C(=O)N3CCCC[C@H]3C(=O)O[C@H](/C(C)=C/[C@@H]3CC[C@@H](Cl)[C@H](OC)C3)[C@H](C)[C@@H](O)CC1=O)[C@H](C)C[C@@H]2OC
inactive: max response (KB-3-1) -9.83%

CC1CCCC(C)N1NC(=O)c1ccc(Cl)c(S(N)(=O)=O)c1 (centres undefined)
inactive: max response (KB-3-1) 1.28%

C=C1CC[C@H](O)CC1=C/C=C1\CCC[C@]2(C)[C@@H]([C@H](C)CC[C@@H](O)C(C)(C)O)CC[C@@H]12
inactive: max response (KB-3-1) 6.41%

CC(C)=CCC/C(C)=C/CC/C(C)=C/CC/C(C)=C/CC1=C(C)C(=O)c2ccccc2C1=O
inactive: max response (KB-3-1) 5.32% and -12.9%

CCN(CC)CCOc1ccccc1OC
inactive: Potency (PAD) | Potency (PC15) | Potency (PC26) | Potency (PC49) | Potency (SC27B) | Potency (TAB109) | Potency (TAB113) | Potency (TAB165) | max response (KB-3-1) 3.77%

C[C@@H](O)[C@H]1C(=O)N2C(C(=O)[O-])=C(SC3Cn4cnc[n+]4C3)[C@H](C)[C@H]12 (some centres undefined)
inactive: max response (KB-3-1) 1.34%

CO[C@H]1C=CO[C@@]2(C)Oc3c(C)c(O)c4c(O)c(cc(O)c4c3C2=O)NC(=O)/C(C)=C\C=C/[C@H](C)[C@H](O)[C@@H](C)[C@@H](O)[C@@H](C)[C@H](OC(C)=O)[C@@H]1C
inactive: max response (KB-3-1) -3.21%

COc1c(O[C@@H]2O[C@H](CO)[C@@H](O)[C@H](O)[C@H]2O)cc2c(c1OC)-c1ccc(SC)c(=O)cc1[C@@H](NC(C)=O)CC2
inactive: max response (KB-3-1) 48.2%

CN[C@H](CC(C)C)C(=O)N[C@H]1C(=O)N[C@@H](CC(N)=O)C(=O)N[C@H]2C(=O)N[C@H]3C(=O)N[C@H](C(=O)N[C@@H](C(=O)O)c4cc(O)cc(O)c4-c4cc3ccc4O)[C@H](O)c3ccc(c(Cl)c3)Oc3cc2cc(c3O[C@@H]2O[C@H](CO)[C@@H](O)[C@H](O)[C@H]2O[C@H]2C[C@](C)(N)C(O)[C@H](C)O2)Oc2ccc(cc2Cl)[C@H]1O (some centres undefined)
inactive: max response (KB-3-1) 9.66% and -29.2%

O=C1/C(=C\c2cccs2)CCC/C1=C\c1cccs1
inactive: max response (KB-3-1) 8.4%

C[C@]12CC[C@@H]3c4ccc(O)cc4CC[C@H]3[C@@H]1CC[C@@H]2OP(=O)(O)O
inactive: max response (KB-3-1) -26.5%

CC(=C\c1ccccc1)/C=C1/SC(=S)N(CC(=O)O)C1=O
inactive: max response (KB-3-1) 3.64%

CC(CN1c2ccccc2Sc2cccnc21)N(C)C (centres undefined)
inactive: max response (KB-3-1) -2.53%

CO/N=C(\C(=O)N[C@@H]1C(=O)N2C(C(=O)O)=CCS[C@H]12)c1csc(N)n1
inactive: max response (KB-3-1) 1.16%

CNCC(O)c1ccc(OC(=O)C(C)(C)C)c(OC(=O)C(C)(C)C)c1 (centres undefined)
inactive: max response (KB-3-1) -7.58%

COC1[C@@H](O[C@@H]2O[C@H](C)[C@@H](O[C@H]3C[C@@](C)(O)[C@H](OC(=O)CC(C)C)[C@H](C)O3)[C@H](N(C)C)[C@H]2O)[C@@H](CC=O)C[C@@H](C)[C@@H](O)/C=C/C=C/C[C@@H](C)OC(=O)C[C@H]1OC(C)=O (some centres undefined)
inactive: max response (KB-3-1) -19.6%

C=Cc1c(C)c2cc3nc(cc4[nH]c(cc5nc(cc1[nH]2)C(C)=C5CCC(=O)OC)c(CCC(=O)O)c4C)[C@@]1(C)C3=CC=C(C(=O)OC)[C@H]1C(=O)OC
inactive: max response (KB-3-1) -15.7%

From PubChem BioAssay (NCATS)
